KDM5B inh – Primary screen for KDM5B Histone Demethylases FDH-coupled qHTS | Lysine-specific demethylase 5B (Homo sapiens), Q9UGL1 | KDM5B demethylase, FDH-coupled NADH fluorescence (FDH is formaldehyde dehydrogenase) | Potency, µM (series often up to 57.7 µM), usual class: inhibitors | 220,000 tested, 2.6% active | AID 1347165, 2019; active = well fitted inhibition curve with a large enough effect; note: nearly all actives have a fitted effect of over 70% in size
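KDM5BΔAP (200 nM final) in 50 mM HEPES pH 7.5, 0.01% Tween-20 was preincubated 10 min at RT with compound over a concentration range. Substrate mix (H3K4me3 12.5 µM, α-KG 25 µM, Fe²⁺, ascorbate, NAD⁺, FDH) was added, and NADH fluorescence change over 30 min gave dose-response curves.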
Numbers stand for hits; i = inactive. The entries come from a sample that favours hits as a whole.

SMILES | KDM5B inh
CCN1C(=O)C(O)(CC(=O)c2cc(C)c(C)cc2C)c2ccccc21 (centres undefined) | i
COc1cccc(NC(=O)c2ccc3c(c2)NC(C)(COc2ccc4[nH]ccc4c2)CO3)c1 (centres undefined) | 32µM
Cc1ccc(C)c(C(=O)c2cc3ccccc3o2)c1 | i
CSc1ccccc1NC(=O)CC(C)C | i
COc1ccccc1-c1nnc(C2CCN(C(=O)c3ccc(C)cc3)CC2)o1 | i
Cc1ccccc1NC(=O)c1ccc2c(c1)OCCN(CCC(F)(F)F)C2 | i
CC(C)(C)C(=O)/C=c1/[nH]c(=O)/c(=C/c2ccccc2C(F)(F)F)s1 | i
Cc1cc2ccccc2n1CC(=O)N1CCC(C(N)=O)CC1 | i
Cc1cccc(CS(=O)Cc2ccc(Cl)cc2)c1 (centres undefined) | i
O=C(c1cc(-c2ccc(F)cc2)n[nH]1)N1CCC(OCC2CC2)C1 (centres undefined) | i
O=C(NCc1nnc2ccc(-c3ccccc3)nn12)c1cccc(C(F)(F)F)c1 | 32µM
CCOC(=O)c1c(CSc2ccccc2)n(C)c2cc(Br)c(OCC(O)CNC3CCCCC3)cc12 (centres undefined) | i
CCOc1nccn2c(-c3ccc(CNC(=O)Cn4cnnn4)cc3)cnc12 | 40µM
Cc1ccccc1COc1ccccc1C(=O)O | i
Cc1ccccc1-c1cnc2[nH]cc(CC(=O)Nc3ccn(C)n3)c2c1 | 32µM
Cc1ccc(C)c(-c2cc(C(=O)O)c3cccc(C)c3n2)c1 | i
Cc1ccc(-c2nnc3ccc(NC4CCC4)nn23)nc1 | i
CCCNC(=O)CCc1ccnc(N2CCOCC2)c1 | 28µM
Cc1cc(CS(=O)(=O)Cc2ccccc2Cl)no1 | i
COC(=O)c1ccc(COC(=O)c2cc3ccccc3s2)o1 | i
CN(C(=O)COc1ccc2c(-c3ccccc3)cc(=O)oc2c1)C1(C#N)CCCCC1 | i
CN(C)c1ncc2c(n1)C(C)(C(=O)Nc1ccncc1)CCC2 (centres undefined) | 32µM
CC(C)CC(C)N(C)C(=O)NCc1cccc(N(C)C)c1 (centres undefined) | i
Cc1cnc(C(=O)N[C@@H]2CCC[C@@H]2C(=O)NCc2ccc3c(c2)OCO3)cn1 | i
O=C1NCc2ccccc2CC12CCCN(CCCc1ccccc1)C2 (centres undefined) | i
SMILES | KDM5B inh
Cc1ccc(OC(=O)N2CCC(COc3ccc4c(cnn4CCC(=O)O)c3)CC2)cc1 | i
CCOC(=O)CCCOc1cccn2c(=O)c(-c3cc(C)n(-c4ccccc4C)n3)c(C)nc12 | 32µM
Cc1oc(-c2ccccc2)nc1CC(=O)N1CCNC(=O)C1 | i
COC(=O)c1ccccc1NC(=O)CN1N=C(c2ccccc2)c2cc(Cl)ccc2S1(=O)=O | i
CC(C)(Oc1nn(Cc2cccc(Cl)c2)c2ccccc12)C(=O)NCCCn1ccnc1 | i
Cn1cc(C(=O)N2CCNC(=O)C2)c2ccccc21 | i
O=C(Nc1ccc(Cl)cc1)c1nc2c(o1)CCN(Cc1ccccc1)CC2 | 32µM
CC(C)c1ccccc1NC(=O)CN(c1ccccc1F)S(=O)(=O)c1ccccc1 | i
Cc1ccc(CCNC(=O)c2cc3c(=O)[nH]c(C)cn3n2)cc1 | i
O=C1NC2(CCN(Cc3ccccc3C(F)(F)F)CC2)COc2ccccc21 | i
Cc1nc(C(=O)N2CCC(c3[nH]ncc3-c3ccccc3C)CC2)cs1 | i
O=CNNC(=S)NCCc1ccccc1 | i
Cc1ccc(CN2CCCC3(COc4ccccc4C(=O)N3)C2)cc1 (centres undefined) | 35.5µM
COc1ccc(-c2noc([C@@H]3CCCN3C(=O)c3ccc(Cl)cc3)n2)cc1 | i
CCOc1ccccc1NC(=O)CCc1ccc(-c2ccc(C)cc2)o1 | i
O=C(NCc1ccc(-n2cccn2)cc1)c1cc(Br)ccc1Cl | i
C[C@@H]1CN(C(=O)c2cnc3c(O)cccn3c2=O)CC[C@@]1(O)C1CCC1 | 32µM
Cc1cccc(C(=O)NC2CCN(c3cnn(C)c(=O)c3)CC2)c1 | i
Clc1ccccc1-c1csc(NC2CC2)n1 | i
CCC(C)C(=O)N1CCCCC1CC (centres undefined) | i
O=C(COc1ccc(Cl)cc1)N1CCC(c2n[nH]c(=O)n2Cc2ccc(F)cc2)CC1 | i
CCCc1cnc(C)nc1N1CCN(Cc2ccccc2F)C(CCO)C1 (centres undefined) | i
CCOc1ccc(NC(=O)Nc2ccc(F)c(-c3nnc(-c4ccccc4)o3)c2)cc1 | i
O=C1NC2(CCN(Cc3ccc(C(F)(F)F)cc3)CC2)COc2ccccc21 | i
CCCCn1c(=O)[nH]c(=O)c2c1nc(CSc1nccn1-c1cccc(C)c1)n2C | i
CC(NC(=O)CCc1ncc(-c2ccc(Cl)cc2)o1)c1ccc(S(C)(=O)=O)cc1 (centres undefined) | i
CC1CCN(C(=O)c2cn3ccnc(-c4ccc(F)cc4)c3n2)CC1 | i
CC1CC(C(C)(C)C(C)C)CC/C1=N\O (centres undefined) | i

Bioassay records (PubChem BioAssay)
